Consider 96 compounds from PubChem BioAssay AID449762 (Southern Research Specialized Biocontainment Screening …, 2010).

Among all 330,000 compounds or so, about 1,900 (0.58%) were called active. About 4% were inconclusive and are not listed. Not all results are given here. Measured potencies and affinities stand elsewhere. Values without a mark were called inactive. Cut-off read from the data, not from the text of the source: inconclusive = inhibition above about 70% without an active follow-up result; inactive = below that.

The nature of this experiment: M. tuberculosis growth inhibition, HTS (AID 449762).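 Note: bacterial growth assessed after seven days of incubation.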 As to conditions: M. tuberculosis H37Rv growth inhibition, 7H9 media; at 25 µM; stronger effect = higher value.
As a reminder, the inhibition is the drop in the measured response relative to a control, in per cent. Take `COC(=O)c1cn(-c2ccccc2)nc1-c1ccc(OC)c(OC)c1`: the inhibition is 3.81%. The result for `CC(C)Oc1ccc(C(=O)Nc2ccc(N3CCN(C(=O)c4ccco4)CC3)cc2)cc1` reads 0.01%; that for `O=C(Nc1ccc(OCc2ccccc2)cc1)c1cccs1`, -4.87%. The result for `Cc1ccc(Nc2nc(N)c([N+](=O)[O-])c(N3CCC(C)CC3)n2)cc1C` reads -4.24%. As to `Cc1cccc(Nc2nc(N)c([N+](=O)[O-])c(N3CCCC(C)C3)n2)c1` (stereo unspecified), the inhibition was 10.2%. The result for `CC(NC(=O)c1cccnc1)C(c1cccs1)N1CCN(c2ccccc2F)CC1` (stereo unspecified) reads -3.95%. The result for `CC(C)(C)c1ccc(Oc2ccc(N)cn2)cc1` reads 14.1%.

`O=Cc1ccc(Oc2ccc(F)cc2)nc1`: the inhibition is 0.87%. The result for `O=C(NCc1ccccc1Cl)c1cnc2n(c1=O)CCS2` reads -6.04%. The result for `Cn1cccc1/C=C1/C(=O)NC(=O)N(Cc2ccc(F)cc2)C1=O` reads 11.8%; that for `Cn1cccc1/C=C1\C(=O)NC(=O)N(Cc2ccccc2)C1=O`, 3.31%; that for `N=C1C(c2nc3ccccc3s2)=C(O)CN1C1CCCCC1`, 8.1%.

Turning to `COC(=O)c1cc(NC(=O)CN(C)C2CCS(=O)(=O)C2)cc(C(=O)OC)c1` (stereo unspecified), the inhibition is -0.88%. The result for `COc1cc(N/N=C(\C)c2ccc(O)c(C)c2)nc(-c2ccccc2)n1` reads 40.1%; that for `C/C(=N\Nc1nc(C)cc(-c2ccccc2)n1)c1ccccc1`, 9.83%; that for `CC(=O)CC(=O)NC(=NC1CCCCC1)Nc1nc(C)cc(C)n1`, 43.2%. The result for `Cc1ccc(-n2cccc2C(=O)NS(=O)(=O)c2ccc(C)cc2)cc1` reads -6.77%; that for `CN(C)P(=NC(=S)c1cccn1C)(N(C)C)N(C)C`, 0.74%. Turning to `C#CC(=O)CCC1CCCN1C(=O)OC(C)(C)C` (stereo unspecified), the inhibition is 5.07%. The result for `Cc1ccc(S(=O)(=O)N2CCOCC2)cc1NC(=O)COC(=O)C1(C)CC1(Cl)Cl` (stereo unspecified) reads 11.2%; that for `Cc1cc(=O)n2ccsc2n1`, 0.36%. The result for `Cc1ccn2c(=O)cc(C)nc2c1` reads -4.1%; that for `CCOC(=O)c1cnn(CCOC(=O)c2ccc(F)cc2)c1NC(=O)c1ccc(F)cc1`, 0.06%.

For the compound `CC(=O)OCn1ncc(N2CCOCC2)c(Br)c1=O`, the inhibition is -0.34%. The result for `COc1cc(OC)cc(C(=O)NC2CCCN(Cc3ccc(Cl)cc3)C2)c1` (stereo unspecified) reads 7.21%; that for `Cc1nnc(SCC(=O)NC(=O)NC(C)(C)C)n1N`, 4.56%. Consider `CC1(C)Cc2c(C#N)c(N3CCOCC3)nc(Cc3ccccc3)c2CO1`, for which the inhibition was 1.75%. The result for `CCc1nc(N2CCN(C(=O)c3ccccc3)CC2)c(C#N)c2c1COC(C)(C)C2` reads 15.8%; that for `COc1ccc(Cn2c(=O)[nH]c3cc(C(=O)NCCCN4CCCCC4)ccc3c2=O)cc1`, -8.19%.

With `CCC1Nc2ncnc(N3CCN(c4ccccn4)CC3)c2N(Cc2ccc(Cl)cc2)C1=O` (stereo unspecified), the inhibition was 8.22%. Take `Cc1ccccc1N1CCN(CCCN2C(=O)CC(=C(c3ccccc3)c3ccccc3)C2=O)CC1`: the inhibition is 7.38%. Take `O=C1CC(=C(c2ccccc2)c2ccccc2)C(=O)N1CCCN1CCN(c2cccc(Cl)c2)CC1`: the inhibition was 59.9%.

For the compound `O=Cc1ccccc1OCc1ccc2c(c1)OCO2`, the inhibition was 12.1%.

For the compound `CCOc1ccccc1NC(=O)Nc1ccc2c(c1)OCO2`, the inhibition is 0.34%. The result for `COc1ccc(-c2nnc(SC3CCOC3=O)n2C2CCCCC2)cc1OC` (stereo unspecified) reads -0.52%; that for `Cn1c2ccccc2c(=O)c2ccc(F)cc21`, 38.4%. Take `Cc1ccccc1N1CC(=O)N(c2ccccc2C)CC1=O`: the inhibition was -15.8%. The result for `COc1ccc(C2/C=C\CN(C(=O)C3CCCC3)[C@H](Cc3ccccc3)C(=O)N2Cc2ccc(F)cc2)cc1` (stereo partly specified) reads 5.26%; that for `COc1ccc(CNC(=O)C2(C)Cc3ccccc3C(=O)O2)cc1` (stereo unspecified), -2.25%. The result for `Nc1ccc2nc(-c3ccccc3)c(-c3ccccc3)nc2c1` reads 5.14%; that for `Nc1ccc2nc(-c3ccccc3)[nH]c2c1`, -2.77%. The result for `O=C(NCc1ccc(F)cc1)C1CCCN(C(=O)NCc2ccccc2)C1` (stereo unspecified) reads 0.48%; that for `Cc1ccc(C2(CC(=O)O)CCOC(C)(C)C2)cc1` (stereo unspecified), 5.71%. For the compound `CCc1ccc2c(c1)C1(NN=C(c3ccc(C)cc3)S1)C(=O)N2` (stereo unspecified), the inhibition is 5.72%.

As to `Cc1cc(C)c(OCC(=O)Nc2ccccc2N2CCOCC2)c(C)c1`, the inhibition is -8.49%. Turning to `Cc1ccc(CSc2nc3ccccc3c(=O)n2C)cc1`, the inhibition is 6.4%. The result for `Cn1c(SCc2ccccc2)nc2ccsc2c1=O` reads 33.7%; that for `O=C(Nc1cccnc1Cl)c1cc([N+](=O)[O-])ccc1Cl`, 8.38%. The result for `OCCN(Cc1ccccc1)Cc1cccc(C(F)(F)F)c1` reads 20.1%. As for `COc1ccccc1/C=C/C(=O)OCC(=O)N1CCc2ccccc21`, the inhibition is 4.74%.

As to `O=c1[nH]c(C2CCN(S(=O)(=O)c3ccccc3)CC2)nc2c1nnn2Cc1cccc(Cl)c1`, the inhibition is 4.46%. The result for `O=C(c1cccs1)N1CCC(c2nc3c(nnn3Cc3cccc(Cl)c3)c(=O)[nH]2)CC1` reads 6.04%. The result for `O=C1CSC(c2ccccc2)N1CC12CC3CC(CC(O)(C3)C1)C2` (stereo unspecified) reads -2.58%; that for `CCOc1ccc(NC(=O)CN(C)C(=O)c2cc3c(s2)CCC(C)C3)cc1OCC` (stereo unspecified), 1.11%. The result for `COc1ccc(-c2nc(NC(=O)CSCCO)sc2C)cc1` reads 2.7%; that for `COc1ccc(-c2nc(NC(=O)Cn3cnnn3)sc2C)cc1`, -7.31%; that for `CCOc1ccc(N2C(=O)CC(NC3CCN(C(=O)c4ccc(F)cc4)CC3)C2=O)cc1` (stereo unspecified), -3%.

Take `O=C(Oc1ccc(Br)cc1)c1cncc(Br)c1`: the inhibition was -0.43%. For the compound `Cc1cccc(OC(=O)c2cncc(Br)c2)c1`, the inhibition is 23.5%. The result for `O=C(CCC(=O)Nc1ccc(F)cc1)N/N=C/c1ccc(O)cc1O` reads -2.52%.

On to `CC1CCCCN1Cc1c(O)ccc2c(=O)c(-c3ccc(Cl)cc3)coc12` (stereo unspecified), for which the inhibition is 0.71%. The result for `O=C1c2ccccc2C(=O)N1C(CO)C(O)c1ccc([N+](=O)[O-])cc1` (stereo unspecified) reads -1.67%; that for `O=C(CSC(=S)N1CCOCC1)Nc1ccc(S(=O)(=O)Nc2ncccn2)cc1`, -0.18%; that for `O=C(NNc1c2ccccc2nc2ccccc12)c1ccc(O)cc1`, 13.8%. The result for `CCCC(=O)NNc1c2ccccc2nc2ccccc12` reads -11.4%; that for `[O-][n+]1cccc(C(O)c2ccccc2)c1` (stereo unspecified), -13.5%; that for `COC(=O)c1c(C)oc(C)c1S(=O)(=O)N1CCOCC1`, -2.09%. The result for `C=CCNC(=O)C1CC(=O)N(c2ccc(OCC(=O)Nc3c(C)cccc3C)cc2)C1` (stereo unspecified) reads 1.18%; that for `Cc1nnc(C)n1/N=C/c1c(O)ccc2ccccc12`, 2.29%. For the compound `Cc1nc2ccccc2c(=O)n1/N=C/c1c(O)ccc2ccccc12`, the inhibition is 9.53%. The result for `O=C(Oc1ccccc1-c1nnco1)c1ccccc1` reads -3.01%; that for `Clc1ccccc1COc1ccccc1-c1nnco1`, 19.4%.

For `C/C(=N/NC(=O)c1ccc(Br)o1)C(C)C`, the inhibition is 3.04%.

Consider `COCCNC(=S)N1CCc2cc(OC)c(OC)cc2C1c1cccs1` (stereo unspecified), for which the inhibition is -7.46%. The result for `NC(=S)N/N=C\c1ccccc1OCc1ccccc1` reads 49.5%; that for `NC(=S)N/N=C/c1ccccc1OCc1cccc(Cl)c1`, 2.95%. The result for `Cc1ccc(N2C(=O)c3cccc([N+](=O)[O-])c3C2=O)cc1C` reads -6.94%. The result for `COc1ccc(-c2cc3c(=O)n(CC(=O)NCCCN4CCN(Cc5ccccc5)CC4)ncn3n2)cc1` reads 1.94%; that for `COc1ccc(-c2cc3c(=O)n(CC(=O)NCCCN4CCC(N5CCCCC5)CC4)ncn3n2)cc1`, 2.99%. With `O=C(NCCC1=CCCCC1)C1CCN(C(=O)c2ccc(Br)cc2)CC1`, the inhibition was 5.13%. The result for `Cc1ccccc1OCCn1cc(C(=O)O)c2ccccc21` reads -0.94%; that for `CCc1cc(C(=O)Nc2ncccc2O)sc1C`, 6.5%.

Take `Cc1ccnc2nc(C(=O)Nc3nc(-c4ccccn4)cs3)nn12`: the inhibition was 0.14%. The result for `O=C(CCS(=O)(=O)c1ccccc1)Nc1nc(-c2ccc(F)cc2)cs1` reads 8.67%; that for `O=C(CCS(=O)(=O)c1ccc(F)cc1)Nc1nc(-c2ccncc2)cs1`, 31.5%. The result for `COc1cccc(-c2nc(CS(=O)(=O)CC(=O)NCCCN3CCc4ccccc4C3)c(C)o2)c1` reads -28.4%; that for `CCCc1cc(=O)n2[nH]cnc2n1`, -4.95%. The result for `Cc1cc(C)n(CCOc2ccc(Br)cc2)n1` reads 2.96%; that for `COc1ccc(/C=N/Nc2ncnc3sc4c(c23)CCCC4)cc1OC`, -2.36%.

`c1csc(CCNc2ncnc3sc4c(c23)CCC4)c1`: the inhibition is 1.63%. `CC(=O)CSc1nnc2cc(C)c3ccccc3n12`: the inhibition was 0.13%.

For `CC(=O)N1CCN(c2ccc(NC(=O)c3cccc(OCc4ccccc4)c3)cc2)CC1`, the inhibition was 62.8%. As to `Cn1c(=O)c2c(nc(NCC(O)CO)n2CCc2ccccc2)n(C)c1=O` (stereo unspecified), the inhibition is 2.12%. The result for `CN1CCN(c2ccc(NC(=O)c3cccc(S(=O)(=O)N4CCCC4)c3)cc2)CC1` reads -4.85%; that for `Cc1[nH]n(-c2ccccc2)c(=O)c1C(c1cccc([N+](=O)[O-])c1O)c1c(C)[nH]n(-c2ccccc2)c1=O`, -4.36%. The result for `COc1ccc(C(C[N+](=O)[O-])c2c(C)[nH]n(-c3ccccc3)c2=O)cc1` (stereo unspecified) reads 32.3%.
